Measurements published in PubChem BioAssay (NCI).
The panel holds about 83,000 compounds, 20% with a hit somewhere; the sample as a whole holds those more often.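 Plates (96-well) were seeded with cells, treated with compound at one concentration, and incubated for 48 hours before percent growth was determined.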 Active and inactive are the calls of the source. The calls were made as follows: active = growth percent below 10; inactive = the rest.

Test system: LOX IMVI melanoma
Experiment: NCI-60 one-dose screen, 48 h (100 = growth as untreated, 0 = no growth, -100 = all killed)
Settings: 10 µM

SMILES	growth
CCCCCCCCCCCC(=O)NCCCN(C)C	69% (inactive)
Nc1ccc(C2=CC(c3ccc(Cl)cc3)N3C=CSC3=N2)cc1 (stereo not drawn)	-83.3% (active)
CC(=O)n1nc(C(=O)OC(C)(C)C)c2cc(F)c(F)cc21	98.2% (inactive)
COC(=O)c1c(C)nc(Nc2nc3ccccc3s2)nc1-c1ccc(Cl)cc1Cl	101% (inactive)
O=C(O)CCCCSCCCCC(=O)O	109% (inactive)
COc1cc(-c2nc3ccc(C)cc3[nH]2)ccc1OCC(=O)N=Nc1c(O)[nH]c2ccccc12	-97.7% (active)
CC1=CSC2=NC(c3ccc(Cl)c(Cl)c3)=CC(c3ccc(Cl)cc3)N12 (stereo not drawn)	-82.4% (active)
COc1ccc(Nc2ccnc(N3CCN(c4ccnc5cc(Cl)ccc45)CC3)n2)cc1	4.18% (active)
Cn1cnc([N+](=O)[O-])c1/C=C1\Oc2ccc(Cl)cc2C1=O	73% (inactive)
CCOC(=O)Cn1nnc(-c2ccc(OCc3ccccc3F)cc2)n1	85.2% (inactive)
COc1ccc(/C(CS(=O)(=O)c2ccccc2)=N\O)cc1	111% (inactive)
COc1ccc(S(=O)(=O)Nc2cc(/C=C\c3cc(OC)c(OC)c(OC)c3)ccc2OC)cc1	19.3% (inactive)
COc1ccc2nc(C)cc(Nc3ccc(Cl)cc3)c2c1	105% (inactive)
COc1cc(-c2nc3ccc(C)cc3[nH]2)ccc1OCc1nnc(-c2ccc(CC(C)C)cc2)o1	103% (inactive)
Cc1noc(C)c1-c1ccc2nc(NC(=O)[C@H]3CCN(C#N)C3)cn2c1	77.7% (inactive)
COc1ccc(COC(=O)CC(C)C)cc1	97.1% (inactive)
Cc1ccc(-n2nnc3c(sc4ccccc43)c2=O)cc1	39.3% (inactive)
Nc1ccn([C@@H]2O[C@H](COP(=O)(O)O[C@@H]3C[C@H](n4cc(F)c(=O)[nH]c4=O)O[C@@H]3COP(=O)(O)O[C@@H]3C[C@H](n4cc(F)c(=O)[nH]c4=O)O[C@@H]3COP(=O)(O)O[C@@H]3C[C@H](n4cc(F)c(=O)[nH]c4=O)O[C@@H]3COP(=O)(O)O[C@@H]3C[C@H](n4cc(F)c(=O)[nH]c4=O)O[C@@H]3COP(=O)(O)O[C@@H]3C[C@H](n4cc(F)c(=O)[nH]c4=O)O[C@@H]3COP(=O)(O)O[C@@H]3C[C@H](n4cc(F)c(=O)[nH]c4=O)O[C@@H]3COP(=O)(O)O[C@@H]3C[C@H](n4cc(F)c(=O)[nH]c4=O)O[C@@H]3COP(=O)(O)O[C@@H]3C[C@H](n4cc(F)c(=O)[nH]c4=O)O[C@@H]3COP(=O)(O)O[C@@H]3C[C@H](n4cc(F)c(=O)[nH]c4=O)O[C@@H]3COP(=O)(O)O[C@@H]3C[C@H](n4cc(F)c(=O)[nH]c4=O)O[C@@H]3COP(=O)(O)OCCOCCOCCOCCOCCOCCO)[C@H](O)C2O)c(=O)n1 (stereo partly drawn)	25.2% (inactive)
COc1ccc(-c2nnc(COc3ccc(NC(=O)Nc4cccc(C(F)(F)F)c4)cc3F)o2)cc1	8.23% (active)

SMILES	growth
Fc1ccc(Nc2ccnc(N3CCN(c4ccnc5cc(Cl)ccc45)CC3)n2)cc1	49.8% (inactive)
CCOC(=O)c1cc(-c2ccccc2)nc(N)n1	101% (inactive)
CC1(CO)CCCC12OCCO2 (stereo not drawn)	104% (inactive)
CCc1c(C)[nH]c(=O)c(C(N)=O)c1C#N	109% (inactive)
CCOc1ccc2c(c1)CC[C@@H]1[C@@H]2CC[C@]2(C)[C@@H](O)[C@@H](O)C[C@@H]12	102% (inactive)
COc1ccc(OC)c([N+](=O)[O-])c1C=O	83.4% (inactive)
CCOC(=O)Nc1ccc2c(c1)C(=O)N(CC)c1ccccc1O2	15.1% (inactive)
Cc1ccc(C)c2c1sc1nc3n[nH]c(N)c3c(=N)n12	96.2% (inactive)
c1ccc(CC(NCCNC(Cc2ccccc2)c2ccccc2)c2ccccc2)cc1 (stereo not drawn)	-87.9% (active)
Cc1ccc2nc(-c3ccc(OCC(=O)N=Nc4c(O)[nH]c5ccccc45)cc3)[nH]c2c1	39% (inactive)
COc1ccc2c(=O)cc(C(Cl)(Cl)Cl)oc2c1	-15.5% (active)
c1ccc(OCCC[P+](c2ccccc2)(c2ccccc2)c2ccccc2)cc1	2.53% (active)
COc1cc(CSc2nc3ccc(C)cc3c(=O)n2Cc2ccccc2)cc(OC)c1OC	39.8% (inactive)
C[N+]1=C(/C=C/c2ccc(I)cc2)C(C)(C)c2ccccc21	38% (inactive)
COc1ccccc1S(=O)(=O)Nc1ccc2c(c1)CN(C)C(=O)N2	29.1% (inactive)
CCC(O)c1ccc(Br)cc1NC(=O)c1cccc(Cl)c1 (stereo not drawn)	0.289% (active)
CCCCn1c(=O)[nH]c(N)c(C(c2ccc(Cl)cc2)c2c(N)[nH]c(=O)n(CCCC)c2=O)c1=O	41.2% (inactive)
COc1ccc(C(=O)/C=C/c2cc(-c3ccc4c(c3)OCO4)n[nH]2)cc1OC	47.5% (inactive)
COc1ccc2oc(=O)cc(C(c3ccc[nH]3)c3ccc[nH]3)c2c1	7.59% (active)
